The source of these data is PubChem BioAssay (NCI).

What all share (test): NCI-60 one-dose screen, 48 h (100 = growth as untreated, 0 = no growth, -100 = all killed)
In one assay the test system is HCT-15 colon. Conditions: 10 µM unless noted.
The test system of the next assay is HT29 colon. The settings on record: 10 µM unless noted.
A further assay deals with SNB-75 CNS. The settings on record: 10 µM unless noted.
In another assay the test system is SNB-19 CNS. Conditions: 10 µM unless noted.
Another assay has as its system U251 CNS. The settings on record: 10 µM unless noted.
Another assay deals with PC-3 prostate. The settings on record: 10 µM unless noted.
A further assay relates to SK-MEL-5 melanoma. The settings on record: 10 µM unless noted.
The next assay relates to UACC-62 melanoma. Conditions: 10 µM unless noted.
A further assay concerns LOX IMVI melanoma. The settings on record: 10 µM unless noted.
The subject of the next assay is SK-MEL-28 melanoma. Conditions: 10 µM unless noted.
In a further assay the test system is SK-MEL-2 melanoma. Conditions: 10 µM unless noted.
A further assay deals with EKVX NSCLC. Conditions: 10 µM.
The next assay has as its system SN12C renal. Conditions: 10 µM unless noted.
Another assay deals with UO-31 renal. The settings on record: 10 µM unless noted.
A further assay deals with TK-10 renal. The settings on record: 10 µM unless noted.
A further assay deals with ACHN renal. Conditions: 10 µM unless noted.
The test system of another assay is CAKI-1 renal. The settings on record: 10 µM unless noted.
A further assay deals with A498 renal. Conditions: 10 µM unless noted.
The subject of a further assay is CCRF-CEM leukemia. The settings on record: 10 µM.
The test system of a further assay is MOLT-4 leukemia. The settings on record: 10 µM unless noted.

The panel holds about 83,000 compounds, 20% with a hit somewhere; the sample as a whole holds those more often.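 Compound tested at a single concentration for 48 hours in 96-well plates; a percent growth value below 10 was scored as active.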 Values without a mark were called inactive. Activity calls are given as the source filed them.

On to `COc1cc(NC(C)CCCN)c2nc(C)ccc2c1OC` (stereo not given), for which the growth in the assay with HCT-15 colon is 106%; in the assay with HT29 colon, 93.2%; with SNB-75 CNS, 98.7%; in the assay on SNB-19 CNS it was 107%; in the assay on U251 CNS it was 94.7%; in the assay on PC-3 prostate it was 85.9%. Also, the growth in the assay with SK-MEL-5 melanoma is 101%; in the assay on UACC-62 melanoma, 108%; with LOX IMVI melanoma, 106%; in the assay with SK-MEL-28 melanoma, 101%; in the assay with SK-MEL-2 melanoma it was 99.6%; in the assay with EKVX NSCLC it was 97.1%. The growth in the assay with SN12C renal was 99%; with UO-31 renal, 95.7%; in the assay on TK-10 renal, 110%; in the assay with ACHN renal it was 105%; in the assay on CAKI-1 renal, 106%; with A498 renal it was 92.7%. Moreover, the values for the growth in the assay on CCRF-CEM leukemia and in the assay with MOLT-4 leukemia were 24.8% and 6.98% (active), respectively.

As to `CCCC(CCC)Oc1ccc(CCCC2=C(O)c3ccccc3C(=O)C2=O)cc1`, the growth in the assay on HCT-15 colon was 21.7%; in the assay with HT29 colon, 25.8%; with SNB-75 CNS it was 46.1%; with SNB-19 CNS it was 28.2%; with U251 CNS, 27.1%; in the assay on PC-3 prostate, 27.7%. The growth in the assay on SK-MEL-5 melanoma is 13.1%; in the assay with UACC-62 melanoma it was 30.4%; in the assay on LOX IMVI melanoma, 5.38% (active); in the assay with SK-MEL-28 melanoma, 59.2%; in the assay with SK-MEL-2 melanoma, 27.7%; in the assay with EKVX NSCLC, 26.3%. Besides, the growth is 45.5% in the assay with SN12C renal; 47.3% in the assay on UO-31 renal; 36.2% in the assay with TK-10 renal; 29.9% in the assay on ACHN renal; 64.4% in the assay with CAKI-1 renal; 31% in the assay with A498 renal. In addition, the growth in the assay with CCRF-CEM leukemia was 36.1%; with MOLT-4 leukemia, 38.1%.

Consider `CC(C)(C)OC(=O)N1C/C(=C\c2ccccc2)C(=O)/C(=C/c2ccccc2)C1`, for which the growth in the assay with HCT-15 colon is 96.5%; with HT29 colon, 94.1%; in the assay on SNB-75 CNS, 74.9%; in the assay on SNB-19 CNS, 91.2%; in the assay on U251 CNS, 90.5%; in the assay on PC-3 prostate, 81%. For the same compound, the growth with SK-MEL-5 melanoma was 108%; with UACC-62 melanoma it was 84%; in the assay on LOX IMVI melanoma it was 95.1%; in the assay on SK-MEL-28 melanoma, 107%; with SK-MEL-2 melanoma, 94.2%; with EKVX NSCLC, 97.7%. In addition, the growth with SN12C renal is 93.5%; in the assay with UO-31 renal, 71.9%; in the assay on TK-10 renal, 102%; in the assay on ACHN renal, 106%; in the assay with CAKI-1 renal, 84.8%; in the assay on A498 renal, 101%. Besides, the growth in the assay with CCRF-CEM leukemia was 76.4%; in the assay with MOLT-4 leukemia, 71.8%.

In the case of `CC(=O)Nc1nc(C)c(C(=O)NN)s1`, the growth is 107% in the assay on HCT-15 colon; 106% in the assay with HT29 colon; 88.8% with SNB-75 CNS; 94.4% in the assay with SNB-19 CNS; 92.1% in the assay with U251 CNS; 84.4% in the assay with PC-3 prostate. In addition, the growth is 102% with SK-MEL-5 melanoma; 91.9% in the assay on UACC-62 melanoma; 96.1% in the assay on LOX IMVI melanoma; 100% in the assay with SK-MEL-28 melanoma; 24.7% with SK-MEL-2 melanoma; 143% with EKVX NSCLC. In addition, the growth in the assay on SN12C renal is 95.2%; with UO-31 renal, 86.1%; in the assay with TK-10 renal, 203%; in the assay on ACHN renal it was 93.6%; in the assay on CAKI-1 renal, 125%; in the assay on A498 renal, 106%. The growth was 94.9% in the assay on CCRF-CEM leukemia and 111% in the assay on MOLT-4 leukemia.

For the compound `Cc1ncc(C(=O)Nc2ccc(CN3CCN(C)CC3)c(C(F)(F)F)c2)cc1C#Cc1c(N)ncc2ccc(F)cc12`, the growth with HCT-15 colon is -93.2% (active); in the assay on HT29 colon it was -87.4% (active); with SNB-75 CNS it was -3.33% (active); in the assay on SNB-19 CNS it was -99.6% (active); in the assay with U251 CNS, -88.3% (active); in the assay with PC-3 prostate, -83.6% (active). The growth is -70.2% (active) with SK-MEL-5 melanoma; -28.7% (active) in the assay with UACC-62 melanoma; -74.2% (active) in the assay on LOX IMVI melanoma; -85.8% (active) in the assay with SK-MEL-28 melanoma; 0.14% (active) with SK-MEL-2 melanoma; -7.75% (active) with EKVX NSCLC. Further, the growth was 19.1% in the assay with SN12C renal; 6.12% (active) in the assay on UO-31 renal; -89.2% (active) in the assay on TK-10 renal; -15.8% (active) in the assay on ACHN renal; 20.8% in the assay with CAKI-1 renal; -65.1% (active) in the assay on A498 renal. Further, the figures for the growth with CCRF-CEM leukemia and in the assay with MOLT-4 leukemia were -47.6% (active) and -57.9% (active), respectively.

Take `O=C(O)CC1Cc2ccccc2C1C(=O)O` (stereo not given): the growth was 101% in the assay with HCT-15 colon; 106% in the assay on HT29 colon; 92.4% in the assay on SNB-75 CNS; 95% with SNB-19 CNS; 103% in the assay on U251 CNS; 94.5% in the assay with PC-3 prostate. For the same compound, the growth is 103% in the assay on SK-MEL-5 melanoma; 97.3% with UACC-62 melanoma; 91.7% in the assay with LOX IMVI melanoma; 109% with SK-MEL-28 melanoma; 101% in the assay on SK-MEL-2 melanoma; 105% with EKVX NSCLC. In addition, the growth in the assay with SN12C renal was 95.2%; in the assay on UO-31 renal it was 79.6%; in the assay on TK-10 renal, 96.5%; with ACHN renal, 109%; in the assay on CAKI-1 renal, 104%; in the assay with A498 renal, 90.3%. Also, the growth in the assay on CCRF-CEM leukemia is 85.7%; in the assay on MOLT-4 leukemia, 82.3%.

On to `Cc1ncc(C(=O)Nc2ccc(CN3CCN(C)CC3)c(C(F)(F)F)c2)cc1C#Cc1cnc(NC2CC2)c2ncccc12`, for which the growth was -91.9% (active) in the assay on HCT-15 colon; -80.7% (active) with HT29 colon; -96.5% (active) with SNB-75 CNS; -97.2% (active) with SNB-19 CNS; -95% (active) in the assay on U251 CNS; -66.9% (active) in the assay on PC-3 prostate. Besides, the growth in the assay with SK-MEL-5 melanoma is -98.5% (active); in the assay on UACC-62 melanoma it was -62.8% (active); in the assay on LOX IMVI melanoma it was -81% (active); in the assay on SK-MEL-28 melanoma it was -91.5% (active); in the assay with SK-MEL-2 melanoma, -27.3% (active); in the assay on EKVX NSCLC, -86% (active). The growth is -85.3% (active) with SN12C renal; -97% (active) with UO-31 renal; -92.2% (active) in the assay on TK-10 renal; -100% (active) in the assay with ACHN renal; -0.579% (active) in the assay with CAKI-1 renal; -60.4% (active) with A498 renal. Besides, the growth in the assay with CCRF-CEM leukemia was -43% (active); with MOLT-4 leukemia, -65.4% (active).

For the compound `COC(=O)c1ccc2[nH]c(O)c(C(=Nc3ccc(N(C)C(=O)CN4CCN(C)CC4)cc3)c3ccc([N+](=O)[O-])cc3)c2c1`, the growth in the assay on HCT-15 colon was 73%; with HT29 colon, 38%; in the assay with SNB-75 CNS it was 54.7%; in the assay with SNB-19 CNS it was 80.1%; in the assay on U251 CNS it was 42.6%; in the assay on PC-3 prostate it was 35.1%. Moreover, the growth in the assay with SK-MEL-5 melanoma was 49.4%; with UACC-62 melanoma, 52.7%; in the assay with LOX IMVI melanoma it was 46.2%; with SK-MEL-28 melanoma, 64.9%; in the assay on SK-MEL-2 melanoma it was 43.2%; in the assay with EKVX NSCLC it was 88.1%. In addition, the growth was 27.4% in the assay with SN12C renal; 65.6% with UO-31 renal; 72.2% with TK-10 renal; 54.3% in the assay on ACHN renal; 19% in the assay on CAKI-1 renal; 25.9% with A498 renal. Moreover, the growth with CCRF-CEM leukemia is 21.2%; in the assay with MOLT-4 leukemia it was 8.41% (active).
